The results in this text go back to PubChem BioAssay.

Each structure is given as a SMILES string. Calls of active or inactive are those of the source.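 The calls were made as follows, unless noted: active = fluorescence slope after compound addition differing from the mean of all screened samples at 99.7% confidence, in either direction; inactive = the rest.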

The nature of assay [1]: inhibitors of TNFa-induced NFkB p65 translocation, primary screen, imaging, HUVEC, MLSMR starter and 10KST1 sets (AID 438;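 active = inhibition above 20% together with a positive visual image hit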;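 also: compound added about 3h40 before a 20 min TNFalpha stimulation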;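 as to inhibition: signal is the nuclear over cytoplasmic p65 intensity ratio per well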). To be noted: HUVEC TNFa-induced p65 nuclear translocation; cell count: measured here: nuclei count (cytotoxicity indicator), at 2.08 µM; inhibition: at 2 µM, stronger effect = higher value, 0% TNFa-plus-vehicle, 100% no-TNFa wells.
The nature of assay [2]: inhibitors of mutant huntingtin aggregation, primary screen, imaging, exon1htt(103Q)mCFP cells, high-content imaging (AID 483;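 active = visual image review flags a hit and inhibition of aggregation exceeds 20%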;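 also: compound exposure lasted 3 days before fixation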;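 as to nuclei count: percent of the per-plate median nuclei count of sample wells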). To be noted: exon1htt(103Q)mCFP cell line, aggregate imaging, at 2 µM; inhibition of aggregation: stronger effect = higher value; nuclei count: measured here: cell count, toxicity.
A short description of assay [3]: inhibitors of E-selectin induction by TNFa, primary screen, imaging, HUVEC, immunofluorescence, MLSMR starter and 10KST1 sets (AID 487;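 active = visually confirmed hit in the image check and inhibition above 20%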;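 as to inhibition: signal is fraction of cell area covered by stained E-selectin grains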;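 as to nuclei count: 100% = median nuclei count of all wells on the same plate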). To be noted: HUVEC TNFalpha-induced E-selectin immunofluorescence imaging, at 2 µM; inhibition: stronger effect = higher value; nuclei count: measured here: cell number, toxicity.
Assay [4] has as its target Voltage-gated potassium channel subunit beta-2 (Rattus norvegicus) (UniProt P62483). As to the kind of experiment: KvBeta enzyme negative modulators, primary screen, biochemical, NADPH fluorescence (AID 622;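 active = fluorescence slope higher than the sample average by over 3 SD, cut at about -0.22 in these data, passing the limit was not always enough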;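 also: slope of raw intensity against log time taken from 70 to 1610 s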). To be noted: recombinant KvBeta, 4-cyanobenzaldehyde reduction, at 10 µM, stronger effect = higher value.
The target is the same in assay [5]. Briefly: KvBeta positive modulators, primary screen, biochemical, NADPH fluorescence (AID 623;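 active = NADPH fluorescence slope more negative than the mean of all samples by about 3 SD, 99.7% confidence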;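 also: fluorescence intensity change per second fitted from 20 to 320 s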). To be noted: Recombinant KvBeta, NADPH fluorescence decrease slope, 10 min; at 10 µM; stronger effect = lower value.
Assay [6] deals with Alpha-2C adrenergic receptor (Homo sapiens) (UniProt P18825). Briefly: modulators of alpha2C/GIRK thallium flux, primary screen, cell-based, HEK293 alpha2C/GIRK1/2 (AID 624).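 Also: slope of fluorescence ratio to pre-addition baseline per second over 15 to 24 s.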 To be noted: thallium flux BTC fluorescence, at 10 µM, actives lie on both sides.
Assay [7] can be described thus: inhibitors of Sendai virus-induced IRF3 signaling, primary screen, TLR/RLR signaling modifier project, cell-based, Sendai virus stimulus, luciferase, 10K MLSCN set (AID 602276;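 active = inhibition at or above 50% at 10 µM; inactive = inhibition below 50%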;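 also: firefly luciferase from ISG56 promoter only with Renilla not read in this screen; 0% = Sendai virus plus DMSO and 100% = medium plus DMSO without virus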). To be noted: HEK293 RL24 IRF3 luciferase reporter, at 10 µM, stronger effect = higher value.
Assay [8] can be described thus: inhibitors of poly I:C-induced TLR3 signaling, primary screen, cell-based, poly I:C stimulus, luciferase, 10K MLSCN set (AID 602277;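 active = inhibition of the reporter signal at or above 50%; inactive = inhibition below 50%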). To be noted: HEK293-TLR3 RL24 IRF3 luciferase reporter, at 10 µM, stronger effect = higher value.

Sequence of Voltage-gated potassium channel subunit beta-2 (Rattus norvegicus) (P62483 whole entry, looked up): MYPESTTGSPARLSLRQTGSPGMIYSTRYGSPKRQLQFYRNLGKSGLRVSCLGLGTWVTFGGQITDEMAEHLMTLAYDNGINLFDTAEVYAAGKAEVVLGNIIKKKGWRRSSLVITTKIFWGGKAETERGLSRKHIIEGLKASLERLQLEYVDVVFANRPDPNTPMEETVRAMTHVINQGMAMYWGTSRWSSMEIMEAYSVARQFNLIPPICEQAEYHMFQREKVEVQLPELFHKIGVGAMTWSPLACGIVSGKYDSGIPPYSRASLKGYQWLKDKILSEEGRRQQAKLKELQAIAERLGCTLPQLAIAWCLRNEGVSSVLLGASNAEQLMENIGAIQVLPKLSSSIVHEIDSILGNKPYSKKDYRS
Sequence of Alpha-2C adrenergic receptor (Homo sapiens) (P18825 whole entry, looked up): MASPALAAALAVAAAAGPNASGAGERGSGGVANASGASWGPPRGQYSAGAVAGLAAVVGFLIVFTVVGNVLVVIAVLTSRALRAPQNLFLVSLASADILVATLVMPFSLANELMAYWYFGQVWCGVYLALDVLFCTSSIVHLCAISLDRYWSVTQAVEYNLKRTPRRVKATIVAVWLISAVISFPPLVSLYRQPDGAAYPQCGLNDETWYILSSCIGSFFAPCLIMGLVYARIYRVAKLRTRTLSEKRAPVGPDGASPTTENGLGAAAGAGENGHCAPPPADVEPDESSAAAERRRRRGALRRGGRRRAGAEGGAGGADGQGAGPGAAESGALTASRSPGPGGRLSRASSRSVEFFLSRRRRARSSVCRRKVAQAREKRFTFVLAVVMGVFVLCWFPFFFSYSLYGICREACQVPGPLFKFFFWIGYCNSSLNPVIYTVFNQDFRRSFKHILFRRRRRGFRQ

As for `Cc1cccc(NC2SC(=O)N(c3ccccc3)C2=O)c1` (centres undefined), in assay [1], the cell count came out at 152. Besides, the inhibition in assay [1] is -14.3% (inactive); in assay [3] it was 26.4% (inactive); in assay [7], -2.7% (inactive); in assay [8] it was -12.1% (inactive). Moreover, the inhibition of aggregation in assay [2] was 11.5% (inactive). The nuclei count in assay [2] stood at 92.8%; in assay [3] it was 80.9%. Further, the fluorescence slope in assay [4] is -0.377 (inactive). Further, in assay [5], the NADPH fluorescence slope was 5.7e-06 (inactive). Besides, the slope in assay [6] is 0.00476 (inactive).

For the molecule `Cc1cc(O)c(-c2cc(C(=O)Nc3ccc(S(=O)(=O)N4CCOCC4)cc3)[nH]n2)cc1C`, the cell count in assay [1] came out at 499. The inhibition is 5.8% (inactive) in assay [1], -62.7% (inactive) in assay [3], -12.1% (inactive) in assay [7] and -24.7% (inactive) in assay [8]. Moreover, the inhibition of aggregation in assay [2] was -6.9% (inactive). For the same molecule, the nuclei count in assay [2] turned out to be 100%; in assay [3], 153%. Besides, the fluorescence slope in assay [4] was -0.584 (inactive). Further, the NADPH fluorescence slope in assay [5] is -1.4e-05 (inactive). For the same molecule, in assay [6], the slope is 0.00629 (inactive).

On to `O=C(CSc1nc(-c2ccccc2)cs1)NC(=O)NCc1ccco1`, for which the cell count in assay [1] came out at 355. Besides, the inhibition in assay [1] was -1.1% (inactive); in assay [3], -105% (inactive); in assay [7], 18.5% (inactive); in assay [8], 3.13% (inactive). Also, the inhibition of aggregation in assay [2] was 1% (inactive). Moreover, the nuclei count in assay [2] was determined as 75.7%; in assay [3], 125%. For the same molecule, the fluorescence slope in assay [4] was -0.429 (inactive). For the same molecule, the NADPH fluorescence slope in assay [5] is 3.1e-06 (inactive). Besides, the slope in assay [6] is 0.00572 (inactive).

As to `CCN(CC)CCCNS(=O)(=O)c1ccc(OC)cc1`, in assay [1], the cell count was 460. For the same molecule, the inhibition in assay [1] is 0.5% (inactive); in assay [3], -61.5% (inactive); in assay [7] it was 13.6% (inactive); in assay [8], 27.9% (inactive). Further, the inhibition of aggregation in assay [2] is -18% (inactive). Further, the results for the nuclei count in assay [2] and in assay [3] were 110% and 134%, respectively. The fluorescence slope in assay [4] is -0.429 (inactive). In addition, in assay [5], the NADPH fluorescence slope is -0.000105 (inactive). In assay [6], the slope is 0.00623 (inactive).

As to `CCOCCCNC(=O)C1CCC(CNS(=O)(=O)c2cccc3nsnc23)CC1` (centres undefined), in assay [1], the cell count is 808. For the same molecule, the inhibition was 6.8% (inactive) in assay [1], -19.9% (inactive) in assay [3], 8.12% (inactive) in assay [7] and 22.9% (inactive) in assay [8]. For the same molecule, the inhibition of aggregation in assay [2] is -28.4% (inactive). The nuclei count in assay [2] was determined as 103%; in assay [3], 119%. The fluorescence slope in assay [4] was -0.476 (inactive). Also, the NADPH fluorescence slope in assay [5] was -4.4e-05 (inactive). Further, the slope in assay [6] was 0.00547 (inactive).

As for `CC(C)(C)SCCNC(=O)CSc1ccccc1`, the cell count in assay [1] came out at 636. Moreover, the inhibition in assay [1] is -11% (inactive); in assay [3] it was -42.9% (inactive); in assay [7] it was -20.5% (inactive); in assay [8], -23.4% (inactive). Further, the inhibition of aggregation in assay [2] was 8.5% (inactive). Besides, the nuclei count in assay [2] amounted to 93%; in assay [3], 78.7%. Also, the fluorescence slope in assay [4] was -0.586 (inactive). Besides, the NADPH fluorescence slope in assay [5] is -2.1e-05 (inactive). In assay [6], the slope was 0.00555 (inactive).

Take `COc1ccc(-n2c(Cc3cccn3C)nnc2SCC(=O)Nc2cccc(C)c2C)cc1`: in assay [1], the cell count is 816. For the same molecule, the inhibition in assay [1] is 4.6% (inactive); in assay [3], -26.4% (inactive); in assay [7], 0.797% (inactive); in assay [8], 27.3% (inactive). Further, the inhibition of aggregation in assay [2] was 4.2% (inactive). Moreover, the nuclei count turned out to be 105% in assay [2] and 110% in assay [3]. In assay [4], the fluorescence slope is -0.596 (inactive). Also, the NADPH fluorescence slope in assay [5] was -4.5e-06 (inactive). The slope in assay [6] was 0.00595 (inactive).

In the case of `CCOC(=O)c1cc2cc(F)ccc2nc1C`, the cell count in assay [1] stood at 646. In addition, the inhibition in assay [1] was 4.9% (inactive); in assay [3], -7% (inactive); in assay [7], -17.9% (inactive); in assay [8], -45.1% (inactive). In assay [2], the inhibition of aggregation was 13.9% (inactive). Also, the figures for the nuclei count in assay [2] and in assay [3] were 106% and 118%, respectively. The fluorescence slope in assay [4] is -0.612 (inactive). In assay [5], the NADPH fluorescence slope is -2.7e-05 (inactive). In addition, the slope in assay [6] is 0.00327 (inactive).

With `CCCN(CCC)C(=O)c1c(C)[nH]c(C(=O)OCC)c1C`, the cell count in assay [1] came to 740. For the same molecule, the inhibition in assay [1] is 0.6% (inactive); in assay [3], -78.7% (inactive); in assay [7] it was -15.1% (inactive); in assay [8], -1.04% (inactive). Besides, the inhibition of aggregation in assay [2] was 2% (inactive). Further, the nuclei count stood at 109% in assay [2] and 106% in assay [3]. In addition, the fluorescence slope in assay [4] was -0.605 (inactive). In addition, in assay [5], the NADPH fluorescence slope was -2.3e-05 (inactive). The slope in assay [6] was 0.00726 (inactive).

`O=C(OCn1nnc2ccccc2c1=O)C1CCN(S(=O)(=O)c2cccs2)CC1`: the cell count in assay [1] was 479. The inhibition was 8.9% (inactive) in assay [1], 13.8% (inactive) in assay [3], -1.19% (inactive) in assay [7] and 2% (inactive) in assay [8]. The inhibition of aggregation in assay [2] is -8.9% (inactive). Further, the nuclei count in assay [2] turned out to be 103%; in assay [3], 105%. Besides, the fluorescence slope in assay [4] was -0.356 (inactive). Besides, the NADPH fluorescence slope in assay [5] is 9.4e-06 (inactive). Also, the slope in assay [6] is 0.00571 (inactive).

Regarding `O=C(Nc1ccc(N2CCCC2)cc1)c1cccc(F)c1`, in assay [1], the cell count stood at 694. Also, the inhibition is 1.6% (inactive) in assay [1], -83.5% (inactive) in assay [3], 11.4% (inactive) in assay [7] and -67.8% (inactive) in assay [8]. Further, the inhibition of aggregation in assay [2] is 24.1% (inactive). Further, the nuclei count in assay [2] turned out to be 94.5%; in assay [3], 148%. Besides, the fluorescence slope in assay [4] was -0.436 (inactive). Besides, the NADPH fluorescence slope in assay [5] was 7e-06 (inactive). The slope in assay [6] was 0.0066 (inactive).

For `CCOC(=O)c1c(-c2ccc(C)o2)csc1NC(=O)COC(=O)c1cccs1`, the cell count in assay [1] was determined as 478. Further, the inhibition in assay [1] is -7.8% (inactive); in assay [3], -41.5% (inactive); in assay [7] it was 7.28% (inactive); in assay [8], 15.5% (inactive). Further, in assay [2], the inhibition of aggregation was 10% (inactive). Also, the nuclei count in assay [2] was 66.4%; in assay [3], 113%. Also, in assay [4], the fluorescence slope was -0.403 (inactive). Also, the NADPH fluorescence slope in assay [5] is -5.7e-05 (inactive). For the same molecule, the slope in assay [6] was 0.00798 (inactive).

With `Cc1cc(C)nc(/N=C2\NC(=O)CC(C(=O)O)N2c2ccc(Cl)cc2)n1` (centres undefined), the cell count in assay [1] stood at 639. The inhibition was -9.7% (inactive) in assay [1], -44.1% (inactive) in assay [3], 11.6% (inactive) in assay [7] and 34.3% (inactive) in assay [8]. Moreover, the inhibition of aggregation in assay [2] was 0.5% (inactive). Moreover, the figures for the nuclei count in assay [2] and in assay [3] were 101% and 107%, respectively. Moreover, in assay [4], the fluorescence slope was -0.552 (inactive). For the same molecule, in assay [5], the NADPH fluorescence slope is -2.8e-05 (inactive). The slope in assay [6] was 0.00735 (inactive).

In the case of `Nc1nc(Nc2cccc3ccccc23)nc(C2CCCC2=O)n1` (centres undefined), the cell count in assay [1] came out at 349. The inhibition in assay [1] is 1.8% (inactive); in assay [3] it was -38.8% (inactive); in assay [7], 4.53% (inactive); in assay [8] it was 13.8% (inactive). Besides, in assay [2], the inhibition of aggregation is -7% (inactive). The results for the nuclei count in assay [2] and in assay [3] were 97.3% and 109%, respectively. Moreover, in assay [4], the fluorescence slope was -0.312 (inactive). In addition, in assay [5], the NADPH fluorescence slope is -7e-05 (inactive). Besides, the slope in assay [6] is 0.00598 (inactive).
